Consider 8 sequences from publication PMC7862700, “An all-to-all approach to the identification of sequence-specific readers for epigenetic DNA modifications on cytosine”.

What all share (assay): DAPPL (digital affinity profiling via proximity ligation, sequencing); 10 mM Tris-HCl pH 7.5, 50 mM NaCl, 1 mM DTT, 4% glycerol, room temperature, 30 min; GST-TFs on glutathione beads, 16-mer random dsDNA library, 0.1% formaldehyde crosslink after washing; high values mean tight binding
Holding throughout (conditions): protein: recombinant; tags: N-terminal GST; dsDNA, one strand shown

The target of one experiment is T1, ERF (Homo sapiens, UniProt P50548 1-548).
T1 sequence: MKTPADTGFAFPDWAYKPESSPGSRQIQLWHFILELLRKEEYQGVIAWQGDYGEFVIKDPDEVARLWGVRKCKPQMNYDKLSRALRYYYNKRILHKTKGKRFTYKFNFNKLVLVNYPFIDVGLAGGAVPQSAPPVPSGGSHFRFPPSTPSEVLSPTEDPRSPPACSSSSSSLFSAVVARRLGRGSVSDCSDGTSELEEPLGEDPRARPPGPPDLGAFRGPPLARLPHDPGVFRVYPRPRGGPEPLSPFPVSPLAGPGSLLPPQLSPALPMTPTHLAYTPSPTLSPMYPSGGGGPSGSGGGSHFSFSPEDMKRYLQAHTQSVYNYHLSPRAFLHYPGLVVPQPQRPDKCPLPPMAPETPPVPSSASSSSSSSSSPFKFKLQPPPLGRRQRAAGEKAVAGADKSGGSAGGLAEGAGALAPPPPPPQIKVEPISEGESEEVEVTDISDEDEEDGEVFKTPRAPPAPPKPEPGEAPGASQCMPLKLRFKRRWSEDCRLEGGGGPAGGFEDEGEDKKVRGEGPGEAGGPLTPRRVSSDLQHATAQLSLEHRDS
A digest of the protocol:
(§1)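 Human transcription factors carrying a GST fusion were produced in yeast, bound to glutathione beads, tagged with DNA barcodes and pooled together with a tag-only sample. Each pool was held with 200 nmole of a random double-stranded 16-mer DNA library in Tris/NaCl/DTT/glycerol buffer for 30 min at room temperature, then washed, crosslinked in 0.1% formaldehyde, proximity-ligated with BsaI/T4 ligase (1 h, 37 °C), PCR-amplified and sequenced on an Illumina NextSeq500. Binding signal is the read frequency of each hexamer for a given factor divided by its frequency in the tag-only sample.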

The target in another experiment is T2, ETV3L (Homo sapiens, UniProt Q6ZN32 1-361).
T2 sequence: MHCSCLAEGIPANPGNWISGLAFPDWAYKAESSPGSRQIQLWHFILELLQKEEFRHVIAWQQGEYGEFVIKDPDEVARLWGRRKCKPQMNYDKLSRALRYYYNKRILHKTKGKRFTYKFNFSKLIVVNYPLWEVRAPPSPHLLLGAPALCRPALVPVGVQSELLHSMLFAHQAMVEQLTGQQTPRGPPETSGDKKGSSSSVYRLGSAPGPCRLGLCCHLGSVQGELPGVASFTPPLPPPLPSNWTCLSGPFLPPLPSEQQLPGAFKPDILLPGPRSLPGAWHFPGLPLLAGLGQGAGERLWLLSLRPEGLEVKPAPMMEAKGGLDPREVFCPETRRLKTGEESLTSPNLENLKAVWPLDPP
A digest of the protocol:
as §1

A further experiment has as its target T3, ETS2 (Homo sapiens, UniProt P15036 1-469).
T3 sequence: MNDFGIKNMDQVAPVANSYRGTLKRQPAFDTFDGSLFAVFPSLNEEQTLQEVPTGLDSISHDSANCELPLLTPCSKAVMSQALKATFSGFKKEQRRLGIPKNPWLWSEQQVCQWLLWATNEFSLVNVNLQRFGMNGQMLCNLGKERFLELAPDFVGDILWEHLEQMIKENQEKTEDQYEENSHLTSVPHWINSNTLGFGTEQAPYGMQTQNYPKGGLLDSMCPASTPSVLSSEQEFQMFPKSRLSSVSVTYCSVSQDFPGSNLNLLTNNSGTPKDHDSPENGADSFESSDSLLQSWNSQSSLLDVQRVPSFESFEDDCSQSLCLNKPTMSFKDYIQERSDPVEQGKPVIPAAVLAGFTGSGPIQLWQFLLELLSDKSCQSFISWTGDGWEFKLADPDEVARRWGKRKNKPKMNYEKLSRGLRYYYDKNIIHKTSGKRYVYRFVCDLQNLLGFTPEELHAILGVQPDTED
The method, boiled down: as §1

In a further experiment the target is T4, SPDEF (Homo sapiens, UniProt O95238 1-335).
T4 sequence: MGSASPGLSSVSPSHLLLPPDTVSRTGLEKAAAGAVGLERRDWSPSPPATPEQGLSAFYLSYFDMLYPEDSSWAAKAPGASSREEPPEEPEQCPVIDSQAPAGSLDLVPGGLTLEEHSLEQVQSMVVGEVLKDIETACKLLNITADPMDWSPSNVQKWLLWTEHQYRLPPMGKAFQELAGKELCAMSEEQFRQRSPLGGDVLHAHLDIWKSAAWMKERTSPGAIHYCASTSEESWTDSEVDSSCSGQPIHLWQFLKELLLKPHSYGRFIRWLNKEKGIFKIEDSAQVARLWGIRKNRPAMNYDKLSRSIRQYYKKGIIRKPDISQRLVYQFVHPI
The method, boiled down: as §1

In another experiment the target is T5, ETV7 (Homo sapiens, UniProt Q9Y603 1-341).
T5 sequence: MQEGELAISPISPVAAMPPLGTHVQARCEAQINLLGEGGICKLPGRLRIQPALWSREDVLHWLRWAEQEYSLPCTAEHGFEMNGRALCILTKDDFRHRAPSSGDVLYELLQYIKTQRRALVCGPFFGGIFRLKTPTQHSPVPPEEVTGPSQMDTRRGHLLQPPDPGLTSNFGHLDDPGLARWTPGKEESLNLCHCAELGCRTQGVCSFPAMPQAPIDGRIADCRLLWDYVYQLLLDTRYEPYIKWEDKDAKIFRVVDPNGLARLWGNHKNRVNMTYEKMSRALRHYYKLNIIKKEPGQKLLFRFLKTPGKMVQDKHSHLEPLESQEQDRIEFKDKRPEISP
A digest of the protocol:
as §1

Another experiment has as its target T6, ELF5 (Homo sapiens, UniProt Q9UKW6-2 1-255).
T6 sequence: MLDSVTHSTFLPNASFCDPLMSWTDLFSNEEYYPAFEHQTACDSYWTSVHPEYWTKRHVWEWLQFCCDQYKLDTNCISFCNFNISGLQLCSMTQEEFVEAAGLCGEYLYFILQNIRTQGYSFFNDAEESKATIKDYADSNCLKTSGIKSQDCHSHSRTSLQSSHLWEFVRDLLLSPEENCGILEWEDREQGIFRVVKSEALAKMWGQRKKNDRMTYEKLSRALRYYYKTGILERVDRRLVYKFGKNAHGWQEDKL
A digest of the protocol: as §1

A further experiment concerns the target T7, ETV3 (Homo sapiens, UniProt P41162-2 1-143).
T7 sequence: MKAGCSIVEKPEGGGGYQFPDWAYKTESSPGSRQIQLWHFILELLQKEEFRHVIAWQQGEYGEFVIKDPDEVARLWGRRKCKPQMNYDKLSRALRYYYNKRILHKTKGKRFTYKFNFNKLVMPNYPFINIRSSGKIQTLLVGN
A digest of the protocol:
as §1

The target of another experiment is ETV6 (Homo sapiens, UniProt P41212 1-452). The method, boiled down: as §1
Sequence of ETV6 (P41212 whole entry): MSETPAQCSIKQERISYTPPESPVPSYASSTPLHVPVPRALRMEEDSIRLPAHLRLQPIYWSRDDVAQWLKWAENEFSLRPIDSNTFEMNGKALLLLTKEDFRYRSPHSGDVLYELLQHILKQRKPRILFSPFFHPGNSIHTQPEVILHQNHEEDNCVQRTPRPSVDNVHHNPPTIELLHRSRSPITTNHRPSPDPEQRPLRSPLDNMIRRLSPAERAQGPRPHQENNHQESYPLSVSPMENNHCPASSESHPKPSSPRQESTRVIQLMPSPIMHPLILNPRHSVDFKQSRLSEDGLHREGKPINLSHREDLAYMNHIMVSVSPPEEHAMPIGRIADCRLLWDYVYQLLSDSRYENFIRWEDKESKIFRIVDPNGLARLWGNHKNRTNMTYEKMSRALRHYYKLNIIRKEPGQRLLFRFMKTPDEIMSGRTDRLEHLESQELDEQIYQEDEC

For the sequence TGACAT, the binding signal with ERF is 1.21 fold enrichment (6-mer frequency, TF over GST control); in the experiment with ETV3L, 1.28 fold enrichment (6-mer frequency, TF over GST control); with ETS2, 1.3 fold enrichment (6-mer frequency, TF over GST control); with SPDEF it was 1.25 fold enrichment (6-mer frequency, TF over GST control); with ETV7, 1.25 fold enrichment (6-mer frequency, TF over GST control); in the experiment with ELF5 it was 1.22 fold enrichment (6-mer frequency, TF over GST control). Besides, the binding signal was 1.26 fold enrichment (6-mer frequency, TF over GST control) with ETV3 and 1.37 fold enrichment (6-mer frequency, TF over GST control) with ETV6.
On to TACTGC, for which the binding signal is 1.14 fold enrichment (6-mer frequency, TF over GST control) with ERF; 1.17 fold enrichment (6-mer frequency, TF over GST control) with ETV3L; 1.2 fold enrichment (6-mer frequency, TF over GST control) with ETS2; 1.26 fold enrichment (6-mer frequency, TF over GST control) with SPDEF; 1.2 fold enrichment (6-mer frequency, TF over GST control) with ETV7; 1.17 fold enrichment (6-mer frequency, TF over GST control) in the experiment with ELF5. Further, the binding signal is 1.31 fold enrichment (6-mer frequency, TF over GST control) with ETV3 and 1.26 fold enrichment (6-mer frequency, TF over GST control) with ETV6.
For ATATTG, the binding signal with ERF is 1.31 fold enrichment (6-mer frequency, TF over GST control); with ETV3L, 1.41 fold enrichment (6-mer frequency, TF over GST control); with ETS2, 1.36 fold enrichment (6-mer frequency, TF over GST control); with SPDEF, 1.43 fold enrichment (6-mer frequency, TF over GST control); with ETV7, 1.33 fold enrichment (6-mer frequency, TF over GST control); with ELF5, 1.34 fold enrichment (6-mer frequency, TF over GST control). In addition, the binding signal was 1.35 fold enrichment (6-mer frequency, TF over GST control) with ETV3 and 1.42 fold enrichment (6-mer frequency, TF over GST control) with ETV6.
Consider TCCGTT, for which the binding signal with ERF was 1.53 fold enrichment (6-mer frequency, TF over GST control); with ETV3L, 1.46 fold enrichment (6-mer frequency, TF over GST control); in the experiment with ETS2, 1.54 fold enrichment (6-mer frequency, TF over GST control); in the experiment with SPDEF, 1.74 fold enrichment (6-mer frequency, TF over GST control); in the experiment with ETV7, 1.41 fold enrichment (6-mer frequency, TF over GST control); with ELF5, 1.66 fold enrichment (6-mer frequency, TF over GST control). For the same sequence, the binding signal with ETV3 was 1.58 fold enrichment (6-mer frequency, TF over GST control); with ETV6, 1.49 fold enrichment (6-mer frequency, TF over GST control).
As to ATACGC, the binding signal with ERF was 1.18 fold enrichment (6-mer frequency, TF over GST control); with ETV3L it was 1.14 fold enrichment (6-mer frequency, TF over GST control); with ETS2, 1.11 fold enrichment (6-mer frequency, TF over GST control); in the experiment with SPDEF it was 1.2 fold enrichment (6-mer frequency, TF over GST control); with ETV7 it was 1.06 fold enrichment (6-mer frequency, TF over GST control); with ELF5, 1.11 fold enrichment (6-mer frequency, TF over GST control). In addition, the binding signal with ETV3 is 1.07 fold enrichment (6-mer frequency, TF over GST control); with ETV6, 1.2 fold enrichment (6-mer frequency, TF over GST control).
Consider GTAATC, for which the binding signal in the experiment with ERF is 1.08 fold enrichment (6-mer frequency, TF over GST control); with ETV3L it was 1.12 fold enrichment (6-mer frequency, TF over GST control); with ETS2, 1.16 fold enrichment (6-mer frequency, TF over GST control); in the experiment with SPDEF, 1.12 fold enrichment (6-mer frequency, TF over GST control); with ETV7 it was 1.17 fold enrichment (6-mer frequency, TF over GST control); in the experiment with ELF5, 1.18 fold enrichment (6-mer frequency, TF over GST control). For the same sequence, the binding signal is 1.1 fold enrichment (6-mer frequency, TF over GST control) with ETV3 and 1.2 fold enrichment (6-mer frequency, TF over GST control) with ETV6.
With CCCACT, the binding signal with ERF was 1.42 fold enrichment (6-mer frequency, TF over GST control); with ETV3L it was 1.37 fold enrichment (6-mer frequency, TF over GST control); with ETS2, 1.32 fold enrichment (6-mer frequency, TF over GST control); with SPDEF it was 1.27 fold enrichment (6-mer frequency, TF over GST control); with ETV7 it was 1.28 fold enrichment (6-mer frequency, TF over GST control); with ELF5, 1.31 fold enrichment (6-mer frequency, TF over GST control). Besides, the binding signal in the experiment with ETV3 is 1.32 fold enrichment (6-mer frequency, TF over GST control); in the experiment with ETV6, 1.37 fold enrichment (6-mer frequency, TF over GST control).
As for GGATGC, the binding signal with ERF was 1.13 fold enrichment (6-mer frequency, TF over GST control); with ETV3L, 1.19 fold enrichment (6-mer frequency, TF over GST control); with ETS2, 1.2 fold enrichment (6-mer frequency, TF over GST control); in the experiment with SPDEF, 1.91 fold enrichment (6-mer frequency, TF over GST control); with ETV7, 1.22 fold enrichment (6-mer frequency, TF over GST control); with ELF5 it was 1.25 fold enrichment (6-mer frequency, TF over GST control). Further, the binding signal is 1.3 fold enrichment (6-mer frequency, TF over GST control) in the experiment with ETV3 and 1.15 fold enrichment (6-mer frequency, TF over GST control) with ETV6.
